According to PubChem BioAssay AID2551 (National Center for Advancing Translational Sciences (NCATS), 2010):
Values joined by “and” are separate entries in the source; they are usually repeats but may differ in a detail not shown here. Identical values can stand only once. Hit rate of the full screen: of about 310,000 compounds, about 17,000 (5.5%) were called active. A call without a number means that no potency is given here. Not shown: some 11% with an inconclusive outcome. Calls come from the whole dose curve; as a rule, active = well fitted inhibition curve with a large enough effect; inconclusive = small, poorly fitted or top-dose-only effect, or effect the other way; inactive = no such curve, though single readings can be large or run the other way. For the sample, actives were picked, then their nearest neighbours and some compounds at random. Some compounds were tested as several samples or in several runs, with calls that do not always agree.

target: Nuclear receptor ROR-gamma (Mus musculus) (UniProt P51450); assay: qHTS for inhibitors of ROR gamma transcriptional activity; details: Drosophila S2 Gal4-RORgamma UAS-luciferase reporter, 20 h; series mostly up to 53.6 µM; note: nearly all actives have a fitted effect of over 60% in size
Description: NIH Molecular Libraries Probe Production Network [MLPCN] NIH Chemical Genomics Center [NCGC] MLPCN Grant: R03 DA026211-01 Assay Provider: Dan Littman, New York University Assay Overview: The retinoic acid-related orphan receptor (ROR) gamma is a transcription factor that has a central role in the differentiation of Th17 cells, a subset of T helper cells that secrete the inflammatory cytokines IL-17, IL-17F, and IL-22. Th17 cells have been implicated in graft versus host disease, autoimmune disease and asthma. ROR gamma is induced in naive T helper cells in the presence of TGF-beta combined with IL-6, IL-21, or IL-23, and thereafter directs the expression of the Th17 lineage cytokines. To study the mechanism of action of ROR gamma, an insect cell-based assay was screened. This Drosophila Schneider cell line was stably transfected with two vectors: a gene expressing a fusion of the Gal4 DNA binding domain and ROR gamma transactivation domain under the control of the metallothionine promoter and a Photinus luciferase reporter regulated by the Gal4 binding site enhancer, UAS. […] Small molecule inhibitors of ROR gamma activity are detected by a decrease in luciferase reporter activity.
Assay Protocol Summary: For screening, 600 cells in 4 uL/well were dispensed into white solid 1536-well plates (Grenier) using a solenoid-based dispenser. Following transfer of 23 nL compound or DMSO vehicle by a pin tool, the plates were incubated 1 hr at ambient temperature, and 1 uL/well copper sulfate (700 uM final concentration) was added. The plates were centrifuged 15 s at 1000 RPM and incubated 20 hr at ambient temperature. After addition of 1.5 uL Photinus luciferase detection reagent, the plates were incubated 10 min at ambient temperature and then read by an ViewLux (Perkin Elmer) to detect luminescence. Keywords: NIH Roadmap, MLPCN, MLI, MLSMR, qHTS, NCGC, qHTS, nuclear hormone receptor, retinoic acid-related orphan receptor, ROR gamma
Potency is the fitted concentration of half-maximal effect.

Sequence of Nuclear receptor ROR-gamma (Mus musculus) (P51450 whole entry, looked up, the tested form may be a part): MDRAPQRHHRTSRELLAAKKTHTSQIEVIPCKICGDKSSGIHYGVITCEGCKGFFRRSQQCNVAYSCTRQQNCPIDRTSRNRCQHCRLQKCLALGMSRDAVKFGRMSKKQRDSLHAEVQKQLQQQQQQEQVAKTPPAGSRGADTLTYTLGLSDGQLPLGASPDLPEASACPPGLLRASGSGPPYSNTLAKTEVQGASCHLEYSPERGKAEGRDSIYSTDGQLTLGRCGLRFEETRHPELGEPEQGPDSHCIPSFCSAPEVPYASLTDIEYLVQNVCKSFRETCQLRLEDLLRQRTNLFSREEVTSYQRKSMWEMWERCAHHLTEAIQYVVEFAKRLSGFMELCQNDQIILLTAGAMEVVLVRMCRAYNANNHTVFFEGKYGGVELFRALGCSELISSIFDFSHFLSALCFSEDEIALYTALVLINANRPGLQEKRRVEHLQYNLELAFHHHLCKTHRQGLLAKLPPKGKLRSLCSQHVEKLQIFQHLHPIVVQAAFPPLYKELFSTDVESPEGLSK

| SMILES | Potency |
| --- | --- |
| COc1cc(NC(=O)c2ccccc2)c(OC)cc1NC(=O)Cc1ccccc1 | inactive |
| COc1ccc(/C=C/C2=CC(C)(C)NC(=S)N2)c(OC)c1 | 1.26 µM (active) |
| CC(=O)c1ccc(S(=O)(=O)N2CCN(C(=O)/C=C/c3ccc4ccccc4n3)CC2)cc1 | inactive |
| CCOC(=O)C1=C(c2ccccc2)NC(=S)NC1c1ccc(Cl)cc1 (stereo unspecified) | 7.94 µM (active) |
| O=C(/C=C/c1ccc(F)cc1)NC(=S)NNC(=O)c1cccnc1 | 11.2 µM (active) |
| COc1ccc(C(=O)N2CCCN(C)CC2)c(OC)c1 | inactive |
| COc1ccc(CC(=O)Nc2ccc(C(=O)NC(C)(C)C)cc2)cc1 | inactive |
| COc1ccccc1OCCNCC(O)COc1cccc2[nH]c3ccccc3c12 (stereo unspecified) | inactive and 1 µM (active) |
| COc1ccc(CN2CN(C3CCCC3)CSC2=S)cc1 | 7.94 µM (active) |
| O=c1c2cc(Br)ccc2nc(-c2cccc(Cl)c2)n1O | 12.6 µM (active) |
| Brc1ccc(/C=N/N2CCN(C3c4ccccc4-c4ccccc43)CC2)s1 | inactive |
| CC(C)[C@@H](NC(=O)OC(C)(C)C)C(=O)NCC1CCC(C(=O)N[C@@H](Cc2ccccc2)C(=O)O)CC1 (stereo partly specified) | inactive |
| O=C(NCCO)C(=O)NCC(c1ccc2c(c1)OCO2)N1CCN(c2ccc(F)cc2)CC1 (stereo unspecified) | inactive |
| CC(CC(=O)O)CC(=O)NNC(=O)c1cccc(Br)c1 (stereo unspecified) | inactive |
| OCCN1CCN(C(=S)c2ccc(-c3ccccc3)cc2)CC1 | inactive |
| COc1ccc(CNC(=O)C(NS(=O)(=O)c2cccc3nsnc23)C(C)C)cc1 (stereo unspecified) | inactive |
| CCOC(=O)c1c(-c2ccccc2)oc2ccc(OCC(N)=O)cc12 | inactive |
| Cc1n[nH]c(=O)nc1N/N=C/c1cccs1 | 5.01 µM (active) |
| COc1ccc(-c2cc(C(F)(F)F)nc(SCC(=O)Nc3ccc4c(c3)OCO4)n2)cc1OC | inactive |
| CCN1C(=NCCc2cccnc2)N[C@@H](c2ccccc2)C(C(=O)OC)=C1C | inactive |
| COc1ccccc1CNc1ncnc2ccc(-c3c(C)noc3C)cc12 | 5.01 µM (active) |
| CC(C)(C)Nc1nc(-c2ccccn2)nc2ccccc12 | 1.41 µM (active) |

| SMILES | Potency |
| --- | --- |
| COC(=O)c1ccc(/C=N/NC(=O)C(=O)N2CCCCCC2)cc1 | inactive |
| CCCCC(CC)CNCc1cccn1CCN1CCOCC1 (stereo unspecified) | inactive |
| CCSc1nc2sc3c(c2c(=O)[nH]1)CC(C)(C)OC3 | inactive |
| Cc1ccc(O)c(/C=N/NC(=O)COc2ccc3c(C)cc(=O)oc3c2)c1 | 2.51 µM (active) |
| Cc1ccc(S(=O)(=O)N2CCC(C)CC2)cc1C(=O)NCc1ccccn1 | inactive |
| CCN(c1cccc(C)c1)S(=O)(=O)c1ccc(-c2coc(C)n2)cc1 | inactive |
| CCN(CC)c1ccc(C(=O)N/N=C(\C)c2cccc(OC)c2)cc1 | inactive |
| O=C(O)c1ccc2c(c1)C(=O)N(c1ccc(/C=C/C(=O)c3ccccc3)cc1)C2=O | inactive |
| COc1ccc(NC(=O)CSc2nncc(=O)n2N)cc1OC | inactive |
| O=C(NC(=S)Nc1ccc(Cl)c(C(=O)O)c1)c1cncc(Br)c1 | inactive |
| CC1=NN(C(=O)c2ccccc2Br)C(O)(c2cccnc2)C1 (stereo unspecified) | 5.62 µM (active) |
| Fc1ccccc1/C=C1\CCCC2=C1Nc1ncnn1C2c1ccccc1F (stereo unspecified) | 2.82 µM (active) |
| Cc1nn(CCCC(=O)NCc2ccccc2Cl)c(=O)c2nccn12 | inactive |
| COc1ccc(S(=O)(=O)/N=C2\C=C(NS(=O)(=O)c3ccccc3)C(=O)c3ccccc32)cc1 | inactive |
| C/C(Cc1ccccc1)=N\NC(=O)CNC(=O)c1ccc2c(c1)OCCO2 | inactive |
| CC(NCc1nc2ccccc2n1C)C12CC3CC(CC(C3)C1)C2 (stereo unspecified) | 5.01 µM (active) |
| CNC(=O)C(NC(=O)c1ccccc1)=C(C)C | inactive |
| CCn1c(SCC(=O)Nc2ccc(C)cc2)nc2nc3c(cc2c1=O)CCCC3 | 10 µM (active) |
| O=C(CCNC(=O)C1CCN(S(=O)(=O)c2ccccc2)CC1)NC1CC1 | inactive |
| Cc1cccc(NC(=S)N2CCC(O)CC2)c1C | inactive |
| CN1CCN(C(=O)c2cnn(-c3ccccc3)c2NC(=O)c2ccc([N+](=O)[O-])cc2)CC1 | inactive |
| COc1cccc(OCc2cc(C(=O)N3CCN(C(=O)c4ccco4)CC3)no2)c1 | inactive |

| SMILES | Potency |
| --- | --- |
| S=C(NC1CCCCC1)NN1CCOCC1 | 8.91 µM (active) |
| Cc1nc2ccccc2n1CC(=O)N/N=C/c1cccs1 | inactive |
| COCCN(CCOC)C(=S)Nc1ccccc1Cl | inactive |
| Cc1c(CN2CCC(n3nccc3NC(=O)CCc3ccccc3)CC2)cnn1C | inactive |
| CN(C)/N=C/c1cn(-c2ccccc2)nc1-c1cccnc1 | inactive |
| Cc1cc(C)n(-c2cc(Oc3ccccc3)ncn2)n1 | inactive |
| O=C(Nc1ccccc1N1CCCCC1)c1cccc(F)c1 | inactive |
| Cc1oc2c(c1C(=O)N1CCOCC1)C(=O)c1ccccc1C2=O | 3.98 µM (active) |
| Cc1cccc(C)c1NC(=O)CS(=O)CC(=O)N1CCN(c2ccccc2)CC1 (stereo unspecified) | inactive |
| CCOc1ccc(N/C=C/C(=O)c2cc(OC)c(OC)c(OC)c2)cc1 | inactive |
| Cc1ccc(SCc2c(C(=O)N/N=C/C3CC=CCC3)nnn2-c2nonc2N)cc1 (stereo unspecified) | inactive |
| CC(=O)N/N=C/c1cc2c(cc1[N+](=O)[O-])OCO2 | inactive |
| NS(=O)(=O)c1cccc(NC(=O)CSc2nc3ccccc3n2-c2ccccc2)c1 | inactive |
| O=c1[nH]n(-c2cccc(Cl)c2)c2ncccc12 | inactive |
| CC(=O)Nc1ccc(-c2nc3ccccc3o2)cc1 | inactive |
| CCOC(=O)c1cccc(NS(=O)(=O)c2c(C(=O)N3CCCCCC3)c(C)n(C)c2C)c1 | inactive |
| COc1cc(C(=O)NCc2ccncc2)cc(Br)c1OCc1ccccc1 | inactive |
| O=C(NC1CCCCCCC1)c1cccs1 | inactive |
| O=C(O)CCCn1c(=O)c2cccn2c2ccc(F)cc21 | inactive |
| COCC(=O)Nc1c(C(=O)N2CCCC2)oc2ccccc12 | inactive |
| CCN1C(=NCc2ccc(OC)cc2)N[C@@H](CCc2ccccc2)[C@H](C(=O)NCc2ccc(OC)cc2)[C@H]1C | inactive |
| COc1cc(/C=C/CO)cc(OC)c1O[C@@H]1O[C@H](CO)[C@@H](O)[C@H](O)[C@H]1O | inactive |

| SMILES | Potency |
| --- | --- |
| C/C(CC(=O)Nc1ccc(C)cc1C)=N\NC(=O)C(C)C | inactive |
| COc1ccc(CCN(C)C(=O)C23CC4CC(CC(Cl)(C4)C2)C3)cc1OC | inactive |
| CCn1c(SCC(=O)Nc2ccc3c(c2)OCCO3)nnc1C(C)C | inactive |
| O=C(Nc1ccc2oc(-c3ccccc3F)nc2c1)c1ccco1 | inactive |
| CCOc1ccccc1N1C(=O)CC(Sc2nccc(C)n2)C1=O (stereo unspecified) | 25.1 µM (active) |
| O=C(CSCc1ccccc1Cl)NNC(=O)c1ccccc1 | inactive |
| CCCCc1ccc(NC(=S)N2CCCC(CO)C2)cc1 (stereo unspecified) | 15.8 µM (active) |
| CC(C)C(c1nnnn1C1CCCCC1)N1CCN(C(=O)c2ccco2)CC1 (stereo unspecified) | inactive |
| COc1ccc(CNC(=O)C2CCN(C(=O)c3ccccc3)CC2)cc1 | inactive |
| CCOC(=O)c1c(NC(=S)NC)sc2c1CCCC2 | 0.891 µM (active) |
| COCCCN1C(=O)c2ccc(C(=O)OCC(=O)NCc3ccccc3OC)cc2C1=O | inactive |
| CCC(=O)Nc1ccc(C(=O)Nc2ccc3c(c2)C(=O)N(CC2CCCO2)C3=O)cc1 (stereo unspecified) | inactive |
| CC(=O)c1cc(CN2CCC(C(=O)Nc3cccc(-c4cscn4)c3)CC2)cs1 | inactive |
| COc1cccc(CNC(=O)C2CCCN(S(=O)(=O)N3CC(C)CC(C)C3)C2)c1 (stereo unspecified) | inactive |
| COC(=O)c1sc(NC(=O)c2csc3c2CCCC3)nc1C | 35.5 µM (active) |
| COC(=O)[C@H](C)NC(=O)Nc1ccc(OC(F)(F)F)cc1 | inactive |
| Cc1cccc(C(=O)OCC(=O)Nc2ccc(F)cc2)c1 | inactive |
| O=C(c1ccccc1F)N1CCN(S(=O)(=O)c2ccc(Br)cc2)CC1 | inactive |
| COc1ccc(N(C)C(=O)C2CCN(S(=O)(=O)c3cccc4nsnc34)CC2)cc1 | inactive |
| CCOc1ccccc1-c1cc(C(=O)N2CCOCC2)c2ccccc2n1 | inactive |
| CCOc1ccc2[nH]c(C(=O)N/N=C/c3cccc(OC)c3OC)cc2c1 | inactive |
| Cc1cccc(OCC(=O)Nc2ccc(NC(=O)c3ccco3)c(C)c2)c1 | inactive |

| SMILES | Potency |
| --- | --- |
| CC(C)c1nnc(NC(=O)COC(=O)/C=C/c2ccc([N+](=O)[O-])cc2)s1 | inactive |
| Cn1c(SCC(=O)N2CCCC2)nnc1-c1ccc2c(c1)OCO2 | inactive |
| CCc1ccc(NC(=O)CS(=O)CC(=O)N2CCN(c3ccccc3F)CC2)cc1 (stereo unspecified) | inactive |
| Cc1cccc(NC(=S)NC23CN4CN(CN(C4)C2)C3)c1 | inactive |
| COc1ccc(C(=O)Nc2ccc(NC(=O)C(C)C)nc2)cc1 | inactive |
| CCOc1cc(NC(=O)c2ccco2)c(OCC)cc1NC(=O)COc1ccccc1 | inactive |
| CSc1nc2ccccc2c(=O)n1Cc1ccc(F)cc1 | inactive |
| CCC(C)[C@H](NC(=O)N1c2ccccc2NC(=O)[C@@H]1C(C)C)C(=O)N[C@@H](Cc1ccccc1)C(=O)O (stereo partly specified) | inactive |
| COc1ccc(C(CNCC(=O)Nc2ccccc2F)N(C)C)cc1 (stereo unspecified) | inactive |
| Cc1ccc(S(=O)Cc2ccc(C(=O)N3CCN(C4CCCCC4)CC3)o2)cc1 (stereo unspecified) | inactive |
| Cc1scc(C(=O)NNC(=S)NCC(C)C)c1C | 1.78 µM (active) |
| CC(C)c1ccc(/C=C/C(=O)NNC(=O)c2cccnc2)cc1 | inactive |
| C/C(=N\OCC(=O)O)c1ccc(Cl)cc1 | inactive |
| COc1ccc(CN2CCN(C(=O)CCC(=O)Nc3nnc(C(C)C)s3)CC2)cc1F | inactive |
| Cc1ccc(C(=O)N/C(=C\c2ccc(F)cc2)C(=O)NCCN2CCOCC2)cc1 | inactive |
| COC(=O)c1sccc1NC(=O)c1ccc(Cl)cc1 | inactive |
| O=S(=O)(c1cc(Cl)ccc1Cl)N1CCN(Cc2ccco2)CC1 | inactive |
| O=C(CCC1CCCN(C(=O)c2ccc(F)c(F)c2)C1)N1CCN(c2ccccn2)CC1 (stereo unspecified) | inactive |
